Screening results (PubChem BioAssay)
Shown is part of a subset that was picked to be rich in hits.
Pf Dd2 growth – inhibitors of Plasmodium falciparum Dd2 growth; P. falciparum Dd2 growth, SYBR Green, 72 h; Potency, µM (top dose mostly 28.9 µM), actives largely listed as inhibitors; 120,000 tested, 4.3% active; AID 1347417; active means well fitted inhibition curve with a large enough effect; further: nearly all actives have a fitted effect of over 65% in size
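Infected erythrocytes (Dd2, 0.3% parasitemia, 2.5% hematocrit final) are added to compound in RPMI-1640/Albumax II medium, grown 72 h at 37C in low oxygen, then lysed with saponin/Triton-X containing SYBR Green and read by fluorescence.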
A number is an active result; n = inactive; [ ] = remark or other dose.

SMILES	Pf Dd2 growth
Fc1ccc(-c2noc3ncnc(NCCCN4CCN(c5ccccc5)CC4)c23)cc1	n
CCC(CC)NC(=O)CC1CCCN(c2cn[nH]c(=O)c2)C1 (configuration not stated)	n
O=C(c1ccc(Cl)s1)N1CCC(n2cnnc2-c2ccccc2)C1 (configuration not stated)	n
COc1ccccc1CC(=O)N1CCC2(CC1)NC(=O)N(c1ccccc1)N2	n
CC1=C[C@@H](CNC(=O)C2CC2)[C@H](C(C)C)C[C@H]1Cc1nnc(-c2ccccc2F)o1	15.8µM
CCC(=O)N1CCC(N(C(=O)COC)C2CCOCC2)CC1	n
Nc1nc(NCCNC(=O)c2ccccc2Cl)cc(C2CC(O)C2)n1 (configuration not stated)	n
COc1ccc(NC(=O)CCS(=O)(=O)c2cc(Br)cc3c2N(C(C)=O)CC3)c(OC)c1	n
Cn1cc([C@@H](NC(=O)CCc2ccc3c(c2)OCO3)C2CC(O)C2)cn1 (some centres not stated)	n
COc1ccccc1CNC(=O)C1CCN(Cc2nc(-c3ccc(OC)c(OC)c3)oc2C)CC1	n
c1ccc(C(c2ccccc2)N2CCN(Cc3nc(-c4ccccn4)no3)CC2)cc1	n
COc1ncc(CN2CCc3c(n(Cc4cccnc4)n(-c4ccccc4)c3=O)C2)cn1	n
Cc1c(C(=O)Nc2ccccc2Br)oc2ccc(S(=O)(=O)N3CCOCC3)cc12	n
CC(=O)NC[C@@H]1C=C(C)[C@H](Cc2nnc(-c3cncn3C)o2)C[C@H]1C(C)C	n
CCOC(=O)C1(Cc2ccc(OC)cc2)CCN(C(=O)C(C)Oc2ccccc2)CC1 (configuration not stated)	n
CC(C)C[C@@H]1N[C@H](C(=O)N2CCCC2)Cc2c[nH]c3cccc1c23	n
N#Cc1ccc(S(=O)(=O)N2CCC(Cc3nc(-c4ccncc4)n[nH]3)C2)cc1 (configuration not stated)	n
Cc1ccccc1Cn1c2ccccc2c2cnn(CC(=O)N3CCC(C)CC3)c(=O)c21	n
O=C1CC(c2ccccc2)N(C(=O)CNS(=O)(=O)c2ccc3c(c2)CCC3)CCCCCCN1 (configuration not stated)	11µM
COc1cccc(OCc2nc3c(n2Cc2ccccc2)C(=O)N(CC2CCOCC2)CCN3)c1	11µM
CC(C)N1CCOC(CC(=O)NCc2cc(N3CCOCC3)ncn2)C1 (configuration not stated)	n
CC(C)CN1CCN(C2CCOC3(CCN(C(=O)c4ccc5[nH]ccc5c4)CC3)C2)CC1 (configuration not stated)	n
COc1ccccc1CC(=O)N1CCC[C@H]1c1nc(-c2ccccc2Cl)no1	n
CC(C)(C)C1CCC2(CC1)NC(=O)N(CC(=O)N1CCN(c3ccc(F)cc3)CC1)C2=O (configuration not stated)	n
CCN(Cc1c(O)cccc1OC)CC1CCN(CCc2ccccc2C)CC1	16µM
SMILES	Pf Dd2 growth
Cc1noc2c(-c3ccc(N4CCOCC4)cc3)cc(-c3ccccc3)nc12	n
Cc1ccccc1OCc1nc(C2CN(C(=O)COc3ccc(F)cc3)C2)no1	n
CCN(CC)CCCNC(=O)c1nn(-c2ccc(OC)c(Cl)c2)c(=O)c2c1c1ccccc1n2C	1µM
CC(C)C[C@@H]1N[C@H](C(=O)NCCCn2ccnc2)Cc2c[nH]c3cccc1c23	8.91µM
CN(CC(=O)N1CCC(Cc2nc(C3CCOCC3)no2)CC1)S(=O)(=O)c1cnc[nH]1	n
COCCNC(=O)C(NC(=O)c1ccccc1)C1CCN(C(=O)c2ccccc2OC)CC1 (configuration not stated)	n
CCCn1cc(S(=O)(=O)c2ccccc2)c(=O)c2cc(F)c(N3CCCC3)cc21	n
O=C(O)c1ccc2c(c1)N(C(=O)c1ccc(F)cc1)CC2	n
CCc1cccc(NC(=O)Cn2c(=O)n(CC3CCC(C(=O)NCCc4ccccc4)CC3)c(=O)c3ccccc32)c1 (configuration not stated)	3.5µM
Cc1cc(OCC(=O)Nc2cc(-c3nc4ncccc4o3)ccc2C)ccc1Cl	10µM
CCCCCOc1ccc(C2c3c(oc4ccccc4c3=O)C(=O)N2c2nc(C)c(C)s2)cc1OCC (configuration not stated)	n
O=C(c1ccc2[nH]ccc2c1)N1CCCC(Cc2noc(-c3ccccn3)n2)C1 (configuration not stated)	n
COC(=O)c1c(NC(=O)c2ccco2)c2cc(NC(C)CCn3cccn3)cnc2n1C (configuration not stated)	n
CC(C)CCN1CCC2(CC1)C(=NC1CCCC1)NC(=O)N2c1cc(F)cc(F)c1	n
CCCNC(=O)C1CCN(C(=O)N2CC(C)Oc3ccccc32)CC1 (configuration not stated)	n
CC[C@@]1(C(=O)O)C[C@H](C(=O)NCCOC)[C@H](c2ccc(OC)cc2)N1C	n
CCOc1ccc(N2CC(c3nc4ccccc4n3CCC3CCCCC3)CC2=O)cc1 (configuration not stated)	11µM
O=C(c1cccnc1)N1CC[C@H](c2nc3ccccc3o2)C1	n
CCOC(=O)C1(Cc2ccc(F)cc2)CCCNC1 (configuration not stated)	2.82µM
Cc1nc2c(C(=O)NCCc3ccccc3)c[nH]n2c(=O)c1Cc1ccc(F)cc1Cl	n
Cc1ccc(-c2cnc([C@@H]3COCCN3C)[nH]2)cc1	n
COCc1nncn1C1CCN(C(=O)c2cccc(OC)c2)CC1	n
CN1c2cc(C(=O)Nc3ccc(C#N)cc3)ccc2C(=O)N2CCCCC21 (configuration not stated)	n
NC(=O)[C@@H]1C[C@@H](O)[C@H](O)[C@@H]2NC(=S)N(CC3CCCCC3)[C@@H]21	n
Nc1nnnn1CC(=O)NCc1cccnc1Oc1ccc(F)cc1F	n
SMILES	Pf Dd2 growth
COc1cncc(CN2C[C@H]3[C@H](C2)[S+](=O)([O-])C(C)(C)C(=O)N3CC2CCOCC2)c1	n
CC(C)c1ccc(N2C(=O)N[C@@H]3CCN(C(=O)c4ccc(N(C)C)cc4)[C@@H]3C2=O)cc1	n
Cc1cccc(C)c1-n1ncc(C(=O)NCCN2CCN(C)CC2)c1C1CCN(C(=O)OC(C)(C)C)CC1	n
O=C1NC(=NC2CCCCC2)C2(CCCN(CC3CCCCC3)C2)N1c1cc(F)cc(F)c1 (configuration not stated)	7.94µM
Cc1ccc(C)c(NC(=O)Cn2c(=O)n(Cc3ccc4c(c3)OCO4)c(=O)c3ccc(C(=O)NC4CCCCC4)cc32)c1	n
COCCN1C(=O)CC[C@]2(C(=O)N(C)CCc3ccncc3)CCCC[C@@H]12	n
Cc1cc(=O)[nH]c(NCCNC(=O)C2CCC(=O)N(C3CCCCCC3)C2)n1 (configuration not stated)	n
CNC(=O)C1CCC(Cn2c(=O)c3sccc3n(CC(=O)N3CCCCC3C)c2=O)CC1 (configuration not stated)	n
COc1cccc(-c2ccccc2NC(=O)C2CCN(Cc3ccccc3F)CC2)c1	n
Cn1cccc1CN1CCCC12Cc1ccccc1CNC2=O (configuration not stated)	n
Cc1nc2c(C(=O)NCCc3ccc(Cl)cc3)cnn2c(C)c1Cc1ccc(F)cc1	n
COc1cc(Cl)ccc1C(=O)N1CCN(C(=O)c2nnn3c2COC(c2ccccc2)C3)CC1 (configuration not stated)	n
COc1cccc(N2C(=O)NC(=NC3CCCC3)C23CCCN(Cc2ccc(N(C)C)cc2)C3)c1 (configuration not stated)	11µM
CCCCN(C(=O)C1CCC(CNS(=O)(=O)c2cccc3nsnc23)CC1)c1ccccc1 (configuration not stated)	2.2µM
O=C1c2c(nc(COc3ccc(F)cc3)n2Cc2ccccc2)NCCN1Cc1ccccc1	n
CCCCn1cc(S(=O)(=O)c2ccc(OC)cc2)c(=O)c2cc(F)c(N3CCCC3)cc21	n
O=C(C1CC2(CCNCC2)CN1)N1CCCN(Cc2ccc(F)cc2)CC1 (configuration not stated)	n
CCc1ccc(CNCc2c(C(=O)O)n(Cc3ccc(C)cc3)c3cc(C)ccc23)cc1	5.01µM
CC(=O)NC1(C)CCCN(Cc2cccc(-c3ccccc3)c2)C1 (configuration not stated)	8.91µM
Clc1ccc(-c2cnc([C@@H]3COCCN3Cc3ccccc3)[nH]2)cc1	10µM
